RXFP1 ag = qHTS Assay for Agonists of the Relaxin Receptor RXFP1; 0.3% of 370,000 active; Potency, µM (titrated, usually from 57.5 µM), for inactives: at the top dose activation, usual class: activators; Relaxin receptor 1 (Homo sapiens), Q9HBX9; HEK293T-RXFP1 cAMP TR-FRET, 30 min; response scale: percent of porcine relaxin response, buffer zero; active = well fitted activation curve with a large enough effect; inconclusive = small, poorly fitted or top-dose-only effect; also: potency is read from the fitted curve at half-maximal effect; % is scaled to controls: 0 for no effect and ±100 for the full control effect; nearly all actives have a fitted effect of over 60% in size
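HEK293 cells stably expressing RXFP1, treated 30 min at 37C with compounds plus PDE4 inhibitor Ro 20174; cAMP measured by HTRF TR-FRET. Normalized to buffer and 29 nM porcine relaxin; EC50 by Hill fit.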
pAkt inh = HTS Assay for Inhibitors of Akt Phophorylation: Primary Screen | activity change, % for hits at 50 µM | 0.32% of 360,000 active | Neuro2A IGF-stimulated pAkt S473 HTRF, 20 min; hits give low values; in the data active = activity change below about -80%; inconclusive = mostly about -51% to -80%; also: % is scaled to controls: 0 for no effect and ±100 for the full control effect
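Neuro2A cells in DMEM with 0.5% FBS, overnight at 37 deg C, given compound at single 50 µM final, then IGF (6 nM final) for 20 min at 37 deg C. Lysed; phospho-Akt Ser473 by HTRF after 24 h, 665/615 ratio.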
gsp antag = qHTS for Antagonists of gsp, the Etiologic Mutation Responsible for Fibrous Dysplasia/McCune-Albright Syndrome: qHTS. 0.4% of 340,000 active. gsp-mutant cells, cAMP HTRF, 30 min. AID 624288, 2012. Potency, µM (top dose mostly 76.9 µM), for the others: top-dose activity change, negative = inhibition, actives largely listed as inhibitors; calls by dose curve; cell line not stated here;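 also: intracellular cAMP measured with PDE inhibitor Ro 20-1724 present during compound exposure; potency is read from the fitted curve at half-maximal effect; % is scaled to controls: 0 for no effect and ±100 for the full control effect; nearly all actives have a fitted effect of over 65% in size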
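Cells in G418 medium, seeded 16-24 h, 37C; buffer exchange to DPBS + 1 mM CaCl2, 0.5 mM MgCl2, 0.05% BSA; cpds in DMSO + […] (300 uM stock), 30 min 37C; HTRF cAMP detection.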
RXFP1 antag = qHTS Assay for Antagonists of the Relaxin Receptor RXFP1; 0.59% of 350,000 active; activity change, negative = inhibition, % at 57.5 µM; AID 1259400, 2018; HEK293-RXFP1, relaxin-stimulated cAMP HTRF, 30 min; hits give low values; Relaxin receptor 1 (Homo sapiens), Q9HBX9;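 active = activity change of -60% or lower, but not beyond a set lower limit; inconclusive = change between -60% and -40%, or beyond the set limit; inactive = change above -40%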; also: % is scaled to controls: 0 for no effect and ±100 for the full control effect
gsp ag = qHTS for Agonist of gsp, the Etiologic Mutation Responsible for Fibrous Dysplasia/McCune-Albright Syndrome: qHTS. 0.13% of 340,000 active. gsp mutant cells, cAMP HTRF, 30 min. AID 624287, 2012. Potency, µM (titrated, usually from 76.9 µM), without a hit: top-dose activation (cAMP increase), usual class: activators; active = well fitted activation curve with a large enough effect; inconclusive = small, poorly fitted or top-dose-only effect, or another doubt; inactive = no such curve, though single readings can be large or run the other way; cell line not stated here;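 also: phosphodiesterase inhibitor Ro 20-1724 added with compounds to block cAMP breakdown; potency is read from the fitted curve at half-maximal effect; nearly all actives have a fitted effect of over 60% in size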
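Cells stably selected in G418 were plated at 2000/well, grown 16-24 hr, then given compounds in DMSO with the PDE inhibitor […] (300 uM solution added) for 30 min at 37C; cAMP was read by HTRF.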
* marks the source's active call; other numbers are inactive results; i = inactive; ? = inconclusive; / = no result given; ! = not confirmed by another sample; [ ] = another dose, or the depositor's remark. Only some compounds are listed: those with a hit (about 1.2% of all), similar ones and a draw of the others.

SMILES	RXFP1 ag	pAkt inh	gsp antag	RXFP1 antag	gsp ag
O=C(O)c1c(-c2ccccc2)c2oc3ccccc3c2[nH]c1=O	8%	/	5%	-5	40µM*
Cn1c(=O)c(C(=O)NNC(=O)c2ccccc2Cl)c(O)c2ccccc21	2%	i	-17%	-66*	-25%
O=C1/C(=C/c2ccc(Br)cc2)Oc2cc(O)ccc21	8%	i	-25%	2	25%
Cn1cccc1-c1cc(C(=O)N/N=C/c2cc(Br)ccc2O)[nH]n1	28%	i	?	-61*	30%
CCOC(=O)c1ccc(NC(=O)c2nc(S(=O)(=O)Cc3ccccc3)ncc2Cl)cc1	1%	i	-13%	-62*!	-30%[15.4 µM]
CCC1CN(C(=O)N2CCC(C(=O)NCCCc3ccccc3)CC2)c2ccccc2O1 (stereo unspecified)	2%	/	/	-13	/
CN(C(=O)COC(=O)CNS(=O)(=O)/C=C/c1ccccc1)C1CCS(=O)(=O)C1 (stereo unspecified)	2%	-123%*	12%	-10	8%
c1ccc(C(CN2CCOCC2)c2ccccc2)cc1	1%	/	-1%	10	15%
CC1CCN(S(=O)(=O)c2ccc3c(c2)CCC(=O)N3CC(=O)Nc2cccc(C#N)c2)CC1	2%	/	/	-3	/
O=C(Nc1ccncc1)Nc1cccc(Cl)c1Cl	5%	i	-2%	10	-30%
COc1cc2nc(Nc3ccc(C)c(Cl)c3)nc(N)c2cc1OC	-1%	i	1%	-25	-10%
COc1ccc(C)cc1NC(=O)COC(=O)c1c(C)nn(-c2ccccc2)c1C	-1%	i	40µM*	-11	-43%
COCCCNCCOCCOc1ccc(Cl)cc1C(C)(C)C	1%	i	29%	-64*	-11%
COc1ccccc1NC(=S)NC1CCCCCCCCCCC1	2%	i	-4%	4	2%
Cc1cc(C(=O)COC(=O)Cn2cnc3c2c(=O)n(C)c(=O)n3C)c(C)n1C	?	i	22%	2	4µM*
CCCSc1nc(N)c(C#N)c(-c2ccc(C)cc2)c1C#N	28%	-91%*	13%	-4	-5%
CN(c1ccccc1)c1nc(N)c([N+](=O)[O-])c(NC2CCCCC2)n1	0%	i	50µM*	-16	-54%
CCOC(=O)C(=CNc1ccccc1Cl)C(=O)OCC	-4%	i	-20%	-8	-19%
Cc1ccccc1CN1CCc2nc(Nc3ccc4c(c3)OCCO4)ncc2C1	3%	/	/	-18	/
COc1ccc(Cl)cc1NC(=O)c1cnc2sc(N3CCOCC3)nn2c1=O	-2%	/	/	0	/
CCC(C)NCCCOc1ccc(Cl)cc1C(C)(C)C (stereo unspecified)	0%	i	14%	8	1%
Cn1c(=O)c2c(ncn2CC(=O)OCC(=O)c2ccc(F)c(F)c2)n(C)c1=O	2%	i	5%	-20	-32%
O=C(CCN1C(=O)/C(=C\c2ccccc2Cl)SC1=S)Nc1cccnc1	0%	i	35µM*	?	-55%
CC(C)(C)c1ccc(OCc2ccc(C(=O)Nc3cccnc3)o2)cc1	-3%	i	?	-64*	?
Cc1ccc(C)c(NC(=O)C(=O)NCCc2csc3nc(-c4ccccc4C)nn23)c1	0%	/	/	-1	/
Cn1c(=O)cc(SCC(=O)N2CCOCC2)c2ccc(Cl)cc21	4%	i	-19%	22	?
CCOc1ccccc1CNC(=O)c1cc2c(=O)n(Cc3ccco3)ccc2nc1C	23%	/	/	-2	/
O=C(O)c1ccccc1C(=O)N1CCc2c([nH]c3ccccc23)C1C(F)(F)F (stereo unspecified)	2%	i	-1%	-29	20%
CCC(=O)N1CCc2cc(Br)cc(S(=O)(=O)CCC(=O)NCCc3ccccc3Cl)c21	0%	/	/	-29	/

Source: PubChem BioAssay
